# In the supplement of paper PMC9135407:
# Where “and” joins values, the source holds several entries; their conditions need not be identical. Identical values can stand only once. Counter-ions that a name gives are not always drawn. Among all 5,800 compounds or so, about 620 (11%) showed activity. What follows is part of a selection rich in actives, with near analogues and random picks from the rest. Unmarked numbers belong to inactive results.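 How the source made its calls: active = score above a cut-off or among the top three wells of a plate; in these data no inactive exceeds 0.85.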
# Test system: primary human hepatic stellate cells (donor 1)
# Assay: scaled lipid accumulation score (0 = DMSO-like, 1 = nortriptyline-like); higher = stronger HSC inactivation (lipid re-accumulation), active = hit call of the paper
# Conditions: 48 h
# [1] = library stock concentration: 80 uM
# [2] = library stock concentration: 400 uM
# [3] = library stock concentration: 2 mM
# [4] = library stock concentration: 3.33 mM
# [5] = library stock concentration: 10 mM
# [6] = library stock concentration: 1 mM
smiles,measurement,setting,value
CC(=O)Nc1cccc(-n2c(=O)n(C3CC3)c(=O)c3c(Nc4ccc(I)cc4F)n(C)c(=O)c(C)c32)c1,scaled lipid accumulation score,[1],≤ -0.009
same,scaled lipid accumulation score,[2],≤ -0.003
same,scaled lipid accumulation score,[3],0.049
same,scaled lipid accumulation score,[4],≤ 0
same,scaled lipid accumulation score,[5],≤ 0 and 0.058
O=C(N/N=C/c1ccc(O)c(O)c1)c1cc2ccccc2cc1O [Dynasore],scaled lipid accumulation score,[4],≤ -0.009
same,scaled lipid accumulation score,[5],0.182
"CN=C(N)NCCC[C@H](N)C(=O)O [L-Ornithine, N5-[imino(methylamino)methyl]-[CAS]]",scaled lipid accumulation score,[5],≤ 0
O=C(O[C@H]1[C@H](Oc2ccccc2COC(=O)C2(O)C=CCCC2=O)O[C@H](CO)[C@@H](O)[C@@H]1O)c1ccccc1 (stereo not given in full),scaled lipid accumulation score,[5],≤ 0
COc1cccc(OC)c1OCCNCC1COc2ccccc2O1 (stereo not given) [WB-4101 hydrochloride],scaled lipid accumulation score,[5],0.182
COc1cccc(OC)c1OCCNCC1COc2ccccc2O1 (stereo not given) [WB 4101 hydrochloride],scaled lipid accumulation score,[5],0.337
CCCCC[C@@H](O)/C=C/[C@H]1[C@H](C/C=C\CCCC(=O)O)[C@H](O)C[C@@H]1O [ent-Prostaglandin F2.alpha.],scaled lipid accumulation score,[6],≤ 0
CCOC(=O)/C=C/[C@H](CC(C)C)NC(=O)[C@H](CO)NC(=O)[C@@H](NC(=O)c1cccc(O)c1C)C(C)C,scaled lipid accumulation score,[6],≤ 0
C[C@@H]1C(=O)NC2=Nc3cccc(Cl)c3CN21 [Quazinone],scaled lipid accumulation score,[5],≤ 0
N=C1C=CC(=C(c2ccc(N)cc2)c2ccc(N)cc2)C=C1 [Pararosaniline pamoate],scaled lipid accumulation score,library stock concentration: 3 mM,0.375
same,scaled lipid accumulation score,[5],0.435
C=CC(=O)Nc1cccc(Nc2nc(NC3CCC(N(C)C)CC3)nc3c2ncn3C(C)C)c1 (stereo not given),scaled lipid accumulation score,[1],≤ 0
same,scaled lipid accumulation score,[2],≤ 0
same,scaled lipid accumulation score,[3],≤ 0
same,scaled lipid accumulation score,[5],0.782
CCCCC[C@H](O)/C=C/[C@H]1C=CC(=O)[C@@H]1CCCCCCC(=O)OCC [Prostaglandin A1 ethyl ester],scaled lipid accumulation score,[6],≤ 0
NC(N)=O,scaled lipid accumulation score,[5],≤ 0
same,scaled lipid accumulation score,library stock concentration: 33.3 mM,≤ 0
CC/C=C\C/C=C\C/C=C\C/C=C\CCCCC(=O)O [Stearidonic Acid],scaled lipid accumulation score,[6],≤ 0
C=C1C[C@H](O)[C@H](C/C=C\CCCC(=O)O)[C@H]1/C=C/C(=O)CCCCC [11-deoxy-11-methylene-15-keto Prostaglandin D2],scaled lipid accumulation score,[6],≤ 0
COc1cc(N2CCN(C)CC2)ccc1Nc1ncc2c(n1)N(C)c1ccccc1C(=O)N2C,scaled lipid accumulation score,[1],0.087
same,scaled lipid accumulation score,[2],0.062
same,scaled lipid accumulation score,[3],0.241
same,scaled lipid accumulation score,[5],0.703
COc1cc(C(=O)N2CCC(N3CCN(C)CC3)CC2)ccc1Nc1ncc2c(n1)N(C)c1ccccc1C(=O)N2C [listing 1 of 2 here],scaled lipid accumulation score,[5],0.929 (active)
COc1cc(N2CCC(N3CCN(C)CC3)CC2)ccc1Nc1ncc(Cl)c(-c2c[nH]c3ccccc23)n1 [listing 1 of 2 here],scaled lipid accumulation score,[3],0.981 (active)
same,scaled lipid accumulation score,[5],0.967 (active)
COc1cc(N2CCC(N)CC2)ccc1Nc1ncc(Cl)c(-c2c[nH]c3ccccc23)n1,scaled lipid accumulation score,[4],0.146
same,scaled lipid accumulation score,[5],0.238
COc1cc(C(=O)N2CCC(N3CCN(C)CC3)CC2)ccc1Nc1ncc2c(n1)N(C)c1ccccc1C(=O)N2C [listing 2 of 2 here],scaled lipid accumulation score,[1],≤ 0
same,scaled lipid accumulation score,[2],0.015
same,scaled lipid accumulation score,[3],0.329
COc1cc(N2CCC(N3CCN(C)CC3)CC2)ccc1Nc1ncc(Cl)c(-c2c[nH]c3ccccc23)n1 [listing 2 of 2 here],scaled lipid accumulation score,[1],0.057
same,scaled lipid accumulation score,[2],0.358
CCCCCCCCCCCCCCC(F)C(=O)O (stereo not given) [2-Fluoropalmitic acid],scaled lipid accumulation score,[6],≤ -0.021
CCCCCCCCCCCCCCC(F)C(=O)O (stereo not given) [2-Fluoropalmitic Acid],scaled lipid accumulation score,[6],≤ 0
CCCCCC(=O)/C=C/[C@H]1[C@H](O)CC(=O)[C@@H]1C/C=C\CCCC(=O)O [15-keto Prostaglandin E2],scaled lipid accumulation score,[6],≤ 0
CO[C@@H]1[C@@H](O[C@@H]2O[C@H](C)[C@@H](O[C@H]3C[C@@](C)(O)[C@@H](OC(=O)CC(C)C)[C@H](C)O3)[C@H](N(C)C)[C@H]2O)[C@@H](CC=O)C[C@@H](C)[C@@H](O)/C=C/C=C/C[C@@H](C)OC(=O)C[C@H]1O,scaled lipid accumulation score,[5],0.014
CCCCCC(O)C=CC1C(O)CC(O)C1CCCCCCC(=O)O (stereo not given) [Prostaglandin  F1a],scaled lipid accumulation score,[6],≤ -0.021
COc1cc(/C=C(\C#N)C(=O)Nc2nnc(C(F)(F)F)s2)ccc1OCc1ccc(C(F)(F)F)cc1C(F)(F)F,scaled lipid accumulation score,[5],≤ 0
O=c1cc(-c2ccc(O)cc2)oc2c([C@@H]3O[C@H](CO)[C@@H](O)[C@H](O)[C@H]3O)c(O)cc(O)c12 [Vitexin],scaled lipid accumulation score,,≤ 0
CN(C)c1ccc2nc3ccc(=[N+](C)C)cc-3sc2c1 [Methylene blue],scaled lipid accumulation score,library stock concentration: 5.9 mM,0.252
CCCCCCCC/C=C\CCCCCCCC(=O)c1nc2ncccc2o1 [Oleoyl Oxazolopyridine],scaled lipid accumulation score,[6],0.017
O=C1c2ccccc2C(=O)c2c1ccc(O)c2O [Alizarin],scaled lipid accumulation score,[4],≤ 0
same,scaled lipid accumulation score,[5],≤ 0
CC(C)=CCC1=C(O)C(=O)c2ccccc2C1=O [Lapachol],scaled lipid accumulation score,[5],≤ 0
CC1(C)C(=O)N=C2C1=C(O)C(=O)c1ccccc12,scaled lipid accumulation score,[5],0.923 (active)
Cc1ccc(/C=C2\CNC/C(=C\c3ccc(C)cc3)C2=O)cc1.Cl,scaled lipid accumulation score,[5],1.43 (active)
CC1(C)C=C(CN2C/C(=C\c3ccc(F)cc3)C(=O)/C(=C/c3ccc(F)cc3)C2)C(C)(C)N1O,scaled lipid accumulation score,[4],0.264
same,scaled lipid accumulation score,[5],0.694
COc1ccc(/C=C2\COc3ccc(C)cc3C2=O)cc1O,scaled lipid accumulation score,[5],0.275
CN(C)CCSSCCNC(=O)C1CCN(C(=O)CSc2ccc(Cl)cc2)CC1,scaled lipid accumulation score,[4],≤ -0.009
same,scaled lipid accumulation score,[5],≤ 0
CCCCC[C@H](O)/C=C/[C@@H]1[C@@H](C/C=C\CCCC(=O)NCCO)[C@@H](O)C[C@@H]1O [11.beta.-Prostaglandin F2.alpha. Ethanolamide],scaled lipid accumulation score,[6],≤ 0
CCCCC/C=C\C/C=C\C/C=C\C=C\[C@@H](O)CCCC(=O)O,scaled lipid accumulation score,library stock concentration: 100 uM,≤ -0.021
CN(C)CCOc1cc(-c2cn[nH]c2)ccc1NC(=O)C1COc2ccccc2O1 (stereo not given) [listing 1 of 2 here],scaled lipid accumulation score,[2],≤ -0.005
same,scaled lipid accumulation score,[3],0.383
CN(C)CCOc1cc(-c2cn[nH]c2)ccc1NC(=O)C1COc2ccccc2O1 (stereo not given) [listing 2 of 2 here],scaled lipid accumulation score,[5],1.08 (active)
O=C(Nc1ccc(-c2cn[nH]c2)cc1)C1COc2ccccc2O1 (stereo not given) [Rho Kinase Inhibitor V],scaled lipid accumulation score,[4],≤ 0
CCCCCCCCCCCCCCCCCC=CC(=O)O [.DELTA.2-cis Eicosenoic Acid],scaled lipid accumulation score,[6],0.011
CCCCC/C=C\C/C=C\CC/C=C\CCCC(=O)OCC [Pinolenic Acid ethyl ester],scaled lipid accumulation score,[6],≤ 0
CC[C@]1(O)C[C@H]2CN(CCc3c([nH]c4ccccc34)[C@@](C(=O)OC)(c3cc4c(cc3OC)N(C)[C@H]3[C@@](O)(C(N)=O)[C@H](O)[C@]5(CC)C=CCN6CC[C@]43[C@@H]65)C2)C1.O=S(=O)(O)O,scaled lipid accumulation score,library stock concentration: 9.7 mM,1.52 (active)
CCCCC[C@H](O)/C=C/[C@@H]1[C@H]2C/C(=C/CCCC(=O)O)C[C@H]2C[C@H]1O [Carbacyclin],scaled lipid accumulation score,[6],≤ -0.021
N=C(N)c1ccc(N2CCN(C3CCN(CC(=O)O)CC3)CC2)cc1,scaled lipid accumulation score,[5],≤ -0.006
CCCCCCCCCCCCC/C=C/[C@@H](O)[C@H](CO)NC(=O)CCCCC [C-6 Ceramide],scaled lipid accumulation score,[6],≤ 0
CCCCC/C=C\C/C=C\C/C=C\C/C=C\CCCCN1C(=O)C=CC1=O [N-Arachidonyl Maleimide],scaled lipid accumulation score,[6],≤ 0
CCCCC[C@H](O)CC(=O)CCc1ccc(O)c(OC)c1 [6-Gingerol],scaled lipid accumulation score,library stock concentration: 17 mM,≤ -0.014
Cc1c(-c2cnccn2)ssc1=S [Oltipraz],scaled lipid accumulation score,library stock concentration: 8.8 mM,0.01
N[C@H](CO)C(=O)O [D-Serine],scaled lipid accumulation score,[5],≤ 0
CN1CCC(=C2c3ccccc3CCc3cccnc32)CC1 [Azatadine dimaleate],scaled lipid accumulation score,[4],0.004
same,scaled lipid accumulation score,[5],0.221
CN1CCC(=C2c3ccccc3C=Cc3ccccc32)CC1 [Cyproheptadine hydrochloride],scaled lipid accumulation score,library stock concentration: 6.2 mM,0.686
CN1CCC(=C2c3ccccc3CCc3cccnc32)CC1,scaled lipid accumulation score,[5],0.464
Cl[H].CN1CC\C(=C(/c2c(cccc2)C=C3)\c(cccc4)c34)\CC1 [Cyproheptadine hydrochloride],scaled lipid accumulation score,[5],1.04 (active)
C(=C(/CC1)\CCN1C)(/c2c3cccc2)\c4c(cccc4)C=C3.Cl [Cyproheptadine hydrochloride],scaled lipid accumulation score,[5],0.933 (active)
CN1CCC(=C2c3ccccc3C=Cc3ccccc32)CC1,scaled lipid accumulation score,[5],1.32 (active)
CN1CCC(=C2c3ccccc3C=Cc3ccccc32)CC1 [Cyproheptadine HCl],scaled lipid accumulation score,[4],0.629
same,scaled lipid accumulation score,[5],0.63
CN1CCC(=C2c3ccccc3Sc3ccccc32)CC1 [Pimethixene maleate],scaled lipid accumulation score,,0.65
same,scaled lipid accumulation score,[5],0.656
CN1CCC(=C2c3ccccc3C=Cc3ccccc32)CC1 [Cyproheptadine],scaled lipid accumulation score,library stock concentration: 7 mM,0.351
Cl.C(=C(\CCN(C)C1)/C1)(/c2c(cccc2)C=C3)\c4c3cccc4 [Cyproheptadine hydrochloride],scaled lipid accumulation score,,0.968 (active)
C#C[C@]1(OC(C)=O)CC[C@H]2[C@@H]3CCC4=CC(=NO)CC[C@@H]4[C@H]3CC[C@@]21CC (mixture of isomers) [Norgestimate],scaled lipid accumulation score,library stock concentration: 5.4 mM,≤ 0
CC1COCCN1c1cc(C2(S(C)(=O)=O)CC2)nc(-c2cccc3[nH]ccc23)n1 (stereo not given),scaled lipid accumulation score,[4],≤ 0
same,scaled lipid accumulation score,[5],≤ -0.001
